Assay results taken from PubChem BioAssay (NCATS).
Inconclusive results are not listed. The source made the active and inactive calls. The call rests on the fitted dose curve; in most records, active means well fitted curve in the direction sought with a large enough effect; inconclusive means small, poorly fitted or top-dose-only effect, or another doubt; inactive means no such curve, though single readings can be large; an effect the other way counts as inactive or inconclusive.

Legend:
[1] = test system: Zika virus NS2B-NS3 protease (linked construct); experiment: Primary screen NINDS Rhodamine qHTS for Zika virus inhibitors (AID 1347160); further: nearly all actives have a fitted effect of over 55% in size
Procedure, shortened: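 Single-chain NS2B-NS3 protease, 25 nM, pH 8.0; compounds preincubated 15 min. Activity: Rhodamine110 release from 1.5 microM substrate over 15 min, room temperature, data fitted to 4-parameter Hill.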

[2] = molecular target: Calcium and integrin-binding protein 1 (Homo sapiens) (UniProt Q99828); experiment: Primary qHTS for Identification of Calcium Integrin Binding Protein 1 (CIB1) Competitor (AID 1508620);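 further: GST tagged CIB1 binding a fluorescein labelled alphaIIb integrin peptide tracer; top concentration of the series differs between compounds; on the % scale 0 is the no-effect control and ±100 the full control effect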
Calcium and integrin-binding protein 1 (Homo sapiens), sequence (Q99828 whole entry, looked up): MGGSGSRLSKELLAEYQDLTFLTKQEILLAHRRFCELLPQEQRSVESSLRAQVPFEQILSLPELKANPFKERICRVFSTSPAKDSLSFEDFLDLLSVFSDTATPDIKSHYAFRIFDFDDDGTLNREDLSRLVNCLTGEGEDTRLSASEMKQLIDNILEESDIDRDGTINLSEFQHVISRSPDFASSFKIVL
Procedure, shortened: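 Fluorescence polarization competition: CIB1-GST (1 uM final) preincubated with compound 15 min at room temperature, then FITC-labeled alphaIIb peptide (100 nM final) added for another 15 min. Polarization read at Ex 480/Em 540.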

[3] = Primary qHTS for inhibitors of nuclear receptor binding SET domain protein 2 (NSD2) in an isogenic RCH-ACV NSD2 p.E1099K mutant (9B) (AID 1645876); further: nearly all actives have a fitted effect of over 70% in size; further: potency means the concentration at half of the fitted maximal effect
[4] = molecular target: Glutathione peroxidase 1 (Homo sapiens) (UniProt P07203); experiment: Primary qHTS Assay for Inhibitors of Recombinant Selenoprotein Glutathione Peroxidase 1 (GPX1) (AID 1845191); further: nearly all actives have a fitted effect of over 65% in size
Glutathione peroxidase 1 (Homo sapiens), sequence (P07203 whole entry, looked up): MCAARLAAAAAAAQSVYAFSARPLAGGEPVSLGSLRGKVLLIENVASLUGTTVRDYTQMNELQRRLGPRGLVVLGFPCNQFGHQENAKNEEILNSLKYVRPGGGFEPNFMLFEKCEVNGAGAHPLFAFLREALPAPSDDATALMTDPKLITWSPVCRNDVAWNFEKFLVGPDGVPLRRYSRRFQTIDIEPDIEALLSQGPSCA
Procedure, shortened: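 GPX1 10 nM, GR 100 nM, GSH 1 mM, NADPH 0.5 mM, CHP 0.5 mM (final). 30-min cpd preincubation, RT. Ex340/Em450 read t=0, t=15 min.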

[5] = molecular target: Phospholipid hydroperoxide glutathione peroxidase GPX4 (Homo sapiens) (UniProt P36969); experiment: Primary qHTS Assay for Inhibitors of Recombinant Selenoprotein Glutathione Peroxidase 4 (GPX4) (AID 1845192); further: nearly all actives have a fitted effect of over 65% in size
Phospholipid hydroperoxide glutathione peroxidase GPX4 (Homo sapiens), sequence (P36969 whole entry, looked up): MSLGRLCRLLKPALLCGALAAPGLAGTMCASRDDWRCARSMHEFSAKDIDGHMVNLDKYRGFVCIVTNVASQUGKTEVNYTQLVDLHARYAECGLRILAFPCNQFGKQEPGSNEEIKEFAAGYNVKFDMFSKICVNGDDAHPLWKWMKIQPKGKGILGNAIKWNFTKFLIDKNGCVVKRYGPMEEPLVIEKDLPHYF
Procedure, shortened: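 qHTS, GR-coupled: GPX4 200 nM + cpd 30 min RT → GSH 1 mM, NADPH 0.5 mM, GR 100 nM → CHP 0.5 mM start; fluor 340/450 at t0 and t15 min; no-enzyme wells as control.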

[6] = molecular target: Luciferin 4-monooxygenase (Photinus pyralis) (UniProt P08659); experiment: Primary firefly luciferase (FLuc) qHTS assay for identification of artifact compounds. (AID 1845220); conditions: outcome: dose series up to 54.1 µM unless noted; further: nearly all actives have a fitted effect of over 60% in size
Procedure, shortened: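 qHTS, 15 min compound preincubation with substrate (10 uM luciferin, 10 uM ATP) at RT, then 10 nM FLuc; 5 min; luminescence; % inhibition vs no-enzyme/DMSO controls, 4-parameter Hill fit.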

[7] = Primary fluorescence-based thiol-reactive (MSTI) qHTS assay for identification of artifact compounds. (AID 1845221);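 further: thiol-reactive compounds lower the probe fluorescence signal; nearly all actives have a fitted effect of over 65% in size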
Procedure, shortened: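 Thiol-reactive compounds detected by quenching of 4 uM MSTI fluorescence (525/598 nm) after 1 h room-temperature dark incubation in PBS pH 7.4, 2% DMSO. qHTS titration; percent inhibition Hill-fitted against Acetyl-MSTI/MSTI controls.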

[8] = test system: Nanoluciferase (engineered Oplophorus gracilirostris luciferase); experiment: Primary Nanoluciferase (NLuc) qHTS assay for identification of artifact compounds. (AID 1845222)
Procedure, shortened: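 Luminescence read-out of secreted NLuc in S16 cell conditioned medium (1:55); compounds tested with 15 min RT preincubation, then Nano-Glo substrate 1:100, 5 min. % inhibition vs no-enzyme and DMSO controls, 4-parameter Hill fit.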

[9] = test system: CRL-7250; experiment: Cytotoxic Profiling of Annotated Libraries Using Quantitative High-Throughput Screening (AID 1296008); conditions: Five cell lines viability, CellTiter-Glo ATP luminescence, 48-72 h; max response: stronger effect = lower value; further: nearly all actives have a fitted effect of over 60% in size; further: potency means the concentration at half of the fitted maximal effect; on max response: on the % scale 0 is the no-effect control and ±100 the full control effect
Procedure, shortened: (§1)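 Compounds were pin-transferred onto cells and incubated 48 or 72 hr at 37 degree Celsius, 95% humidity. CellTiter-Glo was added, plates sat 10 min at room temperature, then ATP-coupled luminescence was imaged as the viability read-out.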

[10] = test system: HEK293; experiment: as above; conditions: Five cell lines viability, CellTiter-Glo ATP luminescence, 48-72 h; max response: stronger effect = lower value
Procedure, shortened: as §1

[11] = test system: HaCat; experiment: as above; conditions: Five cell lines viability, CellTiter-Glo ATP luminescence, 48-72 h; max response: stronger effect = lower value
Procedure, shortened: as §1

[12] = test system: KB-3-1; experiment: as above; conditions: Five cell lines viability, CellTiter-Glo ATP luminescence, 48-72 h; max response: stronger effect = lower value
Procedure, shortened: as §1

[13] = test system: CASKI; experiment: Primary qHTS to identify gynecologic anti-cancer compounds using libraries of approved drugs and bioactive compounds (AID 1345084); conditions: Gynecologic cancer cell panel viability, ATPlite luminescence, 48 h; series mostly up to 57.5 µM; further: nearly all actives have a fitted effect of over 55% in size; further: potency means the concentration at half of the fitted maximal effect
Procedure, shortened: (§2)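 Five-point cytotoxicity, 48 h drug exposure at 37 C, 5% CO2, on cells seeded 16 h beforehand. ATP content read by ATPlite luminescence.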

[14] = test system: Es-2; experiment: as above; conditions: Gynecologic cancer cell panel viability, ATPlite luminescence, 48 h; series mostly up to 57.5 µM
Procedure, shortened: as §2

[15] = test system: PA-1; experiment: as above; conditions: Gynecologic cancer cell panel viability, ATPlite luminescence, 48 h; series mostly up to 57.5 µM
Procedure, shortened: as §2

[16] = test system: Tov-21-G; experiment: as above; conditions: Gynecologic cancer cell panel viability, ATPlite luminescence, 48 h; series mostly up to 57.5 µM
Procedure, shortened: as §2

[17] = test system: Hek293T; experiment: as above; conditions: Gynecologic cancer cell panel viability, ATPlite luminescence, 48 h, control line for the selectivity index; series mostly up to 57.5 µM
Procedure, shortened: as §2

[18] = test system: OV90; experiment: as above; conditions: Gynecologic cancer cell panel viability, ATPlite luminescence, 48 h; series mostly up to 57.5 µM
Procedure, shortened: as §2

[19] = test system: Tov112D; experiment: as above; conditions: Gynecologic cancer cell panel viability, ATPlite luminescence, 48 h; series mostly up to 57.5 µM
Procedure, shortened: as §2

[20] = test system: C33A; experiment: as above; conditions: Gynecologic cancer cell panel viability, ATPlite luminescence, 48 h; series mostly up to 57.5 µM
Procedure, shortened: as §2

CC1=C[C@H]2O[C@@H]3C[C@H]4OC(=O)/C=C/C=C/C(=O)OCC/C(C)=C/C(=O)OC[C@@]2(CC1)[C@]4(C)[C@]31CO1
active: Potency [3] 5.6 nM | Potency [9] 25.2 nM | Potency [10] 8 nM | Potency [11] 112 nM | Potency [12] 20 nM | Potency [13] 112 nM | Potency [14] 25.1 nM | Potency [15] 70.8 nM | Potency [16] 89.1 nM
inactive: Potency [1] | Potency [2] | Potency [4] | Potency [5] | outcome [6] inactive [at 25.7 µM] | Potency [7] | Potency [8]

CC(=O)OC[C@]12C[C@H](OC(=O)CC(C)C)C(C)=C[C@H]1O[C@@H]1[C@H](O)[C@@H](OC(C)=O)[C@@]2(C)[C@@]12CO2
inactive: Potency [1] | Potency [4] | Potency [5] | outcome [6] inactive [at 25.7 µM] | Potency [7] | Potency [8]
active: Potency [3] 22.4 nM | Potency [9] 89.3 nM | Potency [10] 22.4 nM | Potency [11] 224 nM | Potency [12] 35.5 nM | Potency [13] 199 nM | Potency [14] 100 nM | Potency [17] 112 nM | Potency [18] 2510 nM | Potency [16] 224 nM | Potency [19] 224 nM

C[C@H]1O[C@@H](n2cnc3c(N)ncnc32)C[C@@H]1O
inactive: Potency [1] | Potency [2] | Potency [3] | Potency [4] | Potency [5] | outcome [6] | Potency [7] | Potency [8] | max response [9] 0.373% | max response [10] 0.909% | max response [11] 3.49% | outcome [12] | Potency [20] | Potency [13] | Potency [14] | Potency [17] | Potency [18] | Potency [15] | Potency [16] | Potency [19]

CO[C@@H]1[C@H](O)[C@@H](O[C@@H]2C[C@H]3CC[C@@H]4C(CC[C@]5(C)[C@@H](C6=CC(=O)OC6)CC[C@]45O)[C@@]3(C)[C@H](O)C2)O[C@H](C)[C@@H]1O (stereo not given in full)
active: Potency [3] 89.3 nM | Potency [9] 112 nM | Potency [10] 224 nM | Potency [11] 1780 nM | Potency [12] 448 nM | Potency [20] 199 nM | Potency [13] 1260 nM | Potency [14] 178 nM | Potency [17] 224 nM | Potency [18] 1000 nM | Potency [15] 199 nM | Potency [16] 178 nM | Potency [19] 89.1 nM
inactive: Potency [2] | Potency [4] | Potency [5] | outcome [6] | Potency [7] | Potency [8]

COc1ccc2c3c([nH]c2c1)C(C=C(C)C)N1C(=O)C2CCCN2C(=O)C1C3 (stereo not given)
inactive: Potency [1] | Potency [2] | Potency [4] | Potency [5] | outcome [6] | Potency [8] | max response [9] -26.7% | max response [10] -10.4% | max response [11] -17.6% | outcome [12] | Potency [20] | Potency [13] | Potency [14] | Potency [17] | Potency [18] | Potency [15] | Potency [16] | Potency [19]

CO[C@H]1[C@H](O)[C@H](O[C@H]2CC[C@]3(C=O)C4CC[C@]5(C)[C@H](C6=CC(=O)OC6)CC[C@]5(O)C4CC[C@@H]3C2)O[C@@H](C)[C@@H]1O (stereo not given in full)
inactive: Potency [1] | Potency [2] | Potency [4] | Potency [5] | Potency [7] | Potency [8]
active: Potency [3] 15.9 nM | Potency [9] 28.2 nM | Potency [10] 50.2 nM | Potency [11] 126 nM | Potency [12] 39.9 nM | Potency [20] 89.1 nM | Potency [13] 224 nM | Potency [14] 100 nM | Potency [17] 126 nM | Potency [18] 282 nM | Potency [16] 31.6 nM

COC1CC(O[C@H]2CC[C@]3(C)C4CC[C@]5(C)[C@@H](C6=CC(=O)OC6)[C@@H](OC(C)=O)C[C@]5(O)C4CC[C@@H]3C2)OC(C)C1O (stereo not given in full)
active: Potency [3] 224 nM | Potency [9] 317 nM | Potency [10] 502 nM | Potency [11] 796 nM | Potency [12] 563 nM | Potency [20] 891 nM | Potency [14] 891 nM | Potency [17] 1000 nM | Potency [18] 3160 nM | Potency [15] 891 nM | Potency [16] 708 nM | Potency [19] 251 nM
inactive: Potency [1] | Potency [4] | Potency [5] | outcome [6] | Potency [7] | Potency [8]

CC(C)(C)[C@]1(O)C[C@@H]2OC(=O)C[C@@]23C(=O)O[C@@H]2OC(=O)[C@@H](O)[C@]213
inactive: Potency [1] | Potency [2] | Potency [3] | Potency [4] | Potency [5] | outcome [6] | Potency [7] | Potency [8] | max response [9] 1.12% | max response [10] 1.81% | max response [11] -5.58% | max response [12] -3.84% | Potency [20] | Potency [13] | Potency [14] | Potency [17] | Potency [18] | Potency [15] | Potency [16] | Potency [19]

C=CC(C)(C)c1[nH]c2c(CC=C(C)C)cc(CC=C(C)C)cc2c1C[C@@H]1NC(=O)[C@H](C)NC1=O
inactive: Potency [1] | Potency [2] | Potency [3] | Potency [4] | Potency [5] | outcome [6] | Potency [7] | Potency [8] | max response [9] 3.03% | max response [10] -8.14% | max response [11] -1.56% | outcome [12] | Potency [20] | Potency [13] | Potency [14] | Potency [17] | Potency [18] | Potency [15] | Potency [16] | Potency [19]
